Activity calls are given as the source filed them.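 Rule for the calls: active = compounds whose fitted half-maximal cell-killing potency is at most twice their top tested dose; inconclusive = flat curve with 30 to 70% signal loss, or poor fit; inactive = the rest.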
Test: loss of viability in embryonic kidney cells – cell-based, HEK293T, ATP luminescence, dry powder, cytotoxicity control, dose response (AID 652119)
Conditions: CellTiter-Glo ATP luminescence, 48 h; series mostly up to 26 µM

Q: With `C/C1=C\[C@@H](O)C(C)(C)CCCC2(C)OC2C[C@@H]1OC(=O)c1ccc(O)cc1` (some centres not stated) as the compound, how does the outcome read?
A: The outcome was “inactive”.

Q: Which outcome does the source give for `CCOC(=O)C1(Cc2cccc(OC)c2)CCN(Cc2ccc(O)c(Cl)c2)CC1` here?
A: The outcome was “inactive”.

Q: For `C=CCOc1ccc(CN2CCC(CCOc3ccccc3)(C(=O)O)CC2)cc1Cl`, which outcome is on record?
A: Its outcome is “inactive”.

Q: For `O=C(Nc1ccccc1)C1(CCOc2ccccc2)CCN(Cc2ccc(O)c(Cl)c2)CC1`, which outcome is on record?
A: Its outcome is “inactive”.

Q: For `C/C1=C\C[C@H](OC(=O)c2ccc(O)cc2)/C(C)=C/[C@@H](O)C(C)(C)CCC1`, which outcome is on record?
A: Its outcome is “inactive”.

Q: For `CCOC(=O)C1(CCOc2ccccc2)CCN(Cc2ccc(OC)cc2)CC1`, which outcome is on record?
A: Its outcome is “inactive”.

Q: Which outcome does the source give for `C=CCOc1ccc(CN2CCC(CCOc3ccccc3)(C(=O)NC3CCCC3)CC2)cc1Cl` here?
A: The outcome was “inactive”.

Q: Which outcome does the source give for `CCOC(=O)C1(CCOc2ccccc2)CCN(Cc2ccc(O)cc2)CC1` here?
A: The outcome was “inactive”.

Q: Which outcome does the source give for `CC(C)(C)OC(=O)C1(CCOc2ccccc2)CCN(Cc2ccc(O)c(Cl)c2)CC1` here?
A: Its outcome is “inactive”.

Q: Which outcome does the source give for `CCOC(=O)C1(CCOc2ccccc2)CCN(C(=O)OC(C)(C)C)CC1` here?
A: The outcome was “inactive”.

Q: For `O=C(N1CCCC1)C1(CCOc2ccccc2)CCN(Cc2ccc(O)c(Cl)c2)CC1`, which outcome is on record?
A: The outcome was “inactive”.

Q: With `CCOC(=O)c1c(CN2CCN(CCO)CC2)n(-c2ccccc2)c2cc(Br)c(O)cc12` as the compound, how does the outcome read?
A: The outcome was “inactive”.

Q: With `CCOC(=O)C1(Cc2ccccc2)CCN(Cc2ccc(O)c(Cl)c2)CC1` as the compound, how does the outcome read?
A: Its outcome is “inactive”.

Q: Which outcome does the source give for `O=C(NC1CCCC1)C1(CCOc2ccccc2)CCN(Cc2ccc(O)c(Cl)c2)CC1` here?
A: The outcome was “inactive”.

Q: For `CCOC(=O)C1(CCOc2ccccc2)CCN(C(=O)c2ccc(O)c(Cl)c2)CC1`, which outcome is on record?
A: Its outcome is “inactive”.

Q: Which outcome does the source give for `C=CCOc1ccc(CN2CCC(CCOc3ccccc3)(C(=O)OCC)CC2)cc1Cl` here?
A: The outcome was “inactive”.

Q: For `C=CCOc1ccc(CN2CCC(CCOc3ccccc3)(C(=O)N(C)CC)CC2)cc1Cl`, which outcome is on record?
A: Its outcome is “inactive”.

Q: With `CCOC(=O)C1(CCOC)CCCN(Cc2ccc(Cl)cc2)C1` (configuration not stated) as the compound, how does the outcome read?
A: Its outcome is “inactive”.

Q: With `CCOC(=O)C1(CCOc2ccccc2)CCN(Cc2ccc(O)c(Cl)c2)CC1` as the compound, how does the outcome read?
A: Its outcome is “inactive”.

Q: For `CCOC(=O)C1(CCOc2ccccc2)CCN(Cc2ccc(OC)c(Cl)c2)CC1`, which outcome is on record?
A: The outcome was “inactive”.

Q: For `CC(C)OC(=O)C1(CCOc2ccccc2)CCN(Cc2ccc(O)c(Cl)c2)CC1`, which outcome is on record?
A: The outcome was “inactive”.

Q: Which outcome does the source give for `CCOC(=O)C1(CCOC)CCN(Cc2ccc(O)c(Cl)c2)CC1` here?
A: Its outcome is “inactive”.

Q: With `CCOC(=O)C1(CCOc2ccccc2)CCN(Cc2cccc(Cl)c2)CC1` as the compound, how does the outcome read?
A: The outcome was “inactive”.

Q: With `CCOC(=O)C1(CCOc2ccccc2)CCN(Cc2ccc3[nH]c(=O)oc3c2)CC1` as the compound, how does the outcome read?
A: Its outcome is “inactive”.

Q: For `CCOC(=O)C1CCN(C(=O)OC(C)(C)C)CC1`, which outcome is on record?
A: The outcome was “inactive”.

Q: For `C=CCOc1ccc(CN2CCC(CCOc3ccccc3)(C(=O)N3CCCC3)CC2)cc1Cl`, which outcome is on record?
A: Its outcome is “inactive”.

Q: For `CCNC(=O)C1(CCOc2ccccc2)CCN(Cc2ccc(O)c(Cl)c2)CC1`, which outcome is on record?
A: Its outcome is “inactive”.
